# Data from article PMC5540273 (PLoS ONE, 2017).
# Test system: CDK2
# Settings: concentration: 1 μM, replicates: in singlicate; n = 1
# 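Also: KINOMEscan kinase panel screen.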
row,SMILES,%Inh
1,Cc1nccc(-c2c(-c3ccc(F)cc3)ncn2CCCN2CCOCC2)n1.Cl [SB-282975],37%
2,O=C1NC(=O)C(c2ccc(Cl)cc2)=C1Nc1cccc(Cl)c1 [SB-317651],0%
3,Cc1ccc(NC(=O)Nc2ccccc2)cc1-c1ccc(C(=O)Nc2ccncc2)cc1 [GSK1398471],1%
4,O=C(Nc1n[nH]c2nc(-c3cccs3)c(Br)cc12)C1CCCC1 [SB-743341],75%
5,COC(=O)C(NC(=O)NC1CCN(c2ccnc(Nc3ccc(F)cc3)n2)C1)c1ccccc1 (centres unmarked) [GSK1379712],81%
6,CC(=O)c1cccc(NC(=O)NC2CCN(c3ccnc(Nc4ccc(F)cc4)n3)C2)c1 (centres unmarked) [GSK1379710],8%
7,CCc1ccc(-c2ccc3c(c2)-c2n[nH]cc2S(=O)(=O)N3C)cc1,26%
8,O=C(Nc1n[nH]c2nc(-c3cccs3)c(Br)cc12)C1CC1 [SB-735297],77%
9,COC(=O)C(Cc1ccccc1)NC(=O)NC1CCN(c2ccnc(Nc3ccc(F)cc3)n2)C1 (centres unmarked) [GSK1379714],0%
10,CC(C)c1ccc(O)cc1Nc1ccnc2ccc(C(F)(F)F)cc12 [GW482059],0%
11,Cc1ccc(NC(=O)c2ccc(Cl)cc2)cc1-c1ccc(C(=O)Nc2ccncc2)cc1 [GSK1398467],0%
12,CC(C)c1cc(-c2ccc3c(N)n[nH]c3c2)nc(N)n1 [GSK2250882],0%
13,Cn1cnc2c(N)ncnc21 [SKF-97623],44%
14,COc1ccc(Nc2nccc(N3CCC(NC(=O)C(C)c4ccc(Cl)cc4)C3)n2)cc1 (centres unmarked) [GSK1379735],0%
15,COc1ccc(Nc2nccc(-c3ccc(NC(=O)c4cc5cc(F)ccc5[nH]4)cc3)n2)cc1 [GSK1229496],0%
16,CNc1nc(-c2ccc3c(N)n[nH]c3c2)cc(N2C[C@@H](C(=O)NC3CCCCC3)OC[C@H]2C)n1 [GSK2375584],0%
17,Cc1ccccc1-c1cc(-c2c[nH]nc2-c2ccccn2)ccn1 [GW680061],0%
18,CCn1c(-c2ccccc2)nc2cnccc21 [SB-733416],12%
19,c1ccc(-c2ccnc3[nH]ccc23)cc1 [SB-693578],0%

row,SMILES,%Inh
1,CC(=O)c1c(C)c2cnc(Nc3ccn(C)n3)nc2n(C2CCCC2)c1=O,3%
2,O=C(Nc1n[nH]c2cc(-c3ccsc3)ccc12)C1CC1 [SB-732932],57%
3,CSc1ccc(-c2nc3n(c2-c2ccncc2)CCC3)cc1 [SKF-105561],0%
4,O=C(Nc1n[nH]c2nc(-c3ccco3)c(Br)cc12)C1CCN(Cc2ccccc2)C1.O=C(O)[C@H](O)[C@@H](O)C(=O)O (centres unmarked) [SB-742034],13%
5,CNc1nc(-c2ccc3c(N)n[nH]c3c2)cc(N2C[C@@H](C(=O)Nc3ccccc3)CC[C@H]2C)n1 [GSK2298859],0%
6,Cn1cncc1C(=O)NC1CCN(c2ccnc(Nc3ccc(F)cc3)n2)C1 (centres unmarked) [GSK1379717],0%
7,O=c1cc(N2CCOCC2)nc2n(Cc3ccccc3F)ccn12 [GSK2297428],0%
8,CCCCc1nn2ncccc2c1-c1ccnc(NC2CC2)n1 [GW684374],0%
9,O=C1NC(=O)C(c2ccc(Cl)cc2)=C1Nc1ccc(O)cc1 [SB-340867],0%
10,COc1ccc(Nc2nccc(NCCNC(=O)Nc3cc(C)ccc3C)n2)cc1 [GSK1379899],0%
11,CC[C@@H]1CO[C@H](C(=O)Nc2ccccc2)CN1c1cc(-c2ccc3c(N)n[nH]c3c2)nc(NC)n1 [GSK2376236],0%
12,COc1cccc(CNC(=O)NC2CCN(c3ccnc(Nc4ccc(F)cc4)n3)C2)c1 (centres unmarked) [GSK1379723],0%
13,Cc1ccc(NC(=O)Nc2ccc(Cl)c(C(F)(F)F)c2)cc1-c1ccc(C(=O)Nc2ccncc2)cc1 [GSK1398470],0%
14,Nc1ncnc2occ(-c3ccc4c(c3)CCN4C(=O)Cc3cc(F)ccc3F)c12 [GSK2645446],0%
15,Fc1ccc(-c2nc3n(c2-c2ccncc2)CCS3)cc1 [GI98581],6%
16,Cc1ccc(NC(=O)Nc2ccccc2F)cc1-c1ccc(C(=O)Nc2ccncc2)cc1 [GSK1398477],0%
17,Cc1c(Cn2c(C)c(C)n3c(=O)cc(N4CCOCC4)nc23)cccc1C(F)(F)F [GSK2328680],2%
18,COc1ccc(Nc2nccc(N3CCC(NC(=O)c4cc5ccccc5s4)C3)n2)cc1 (centres unmarked) [GSK1379738],0%

# Test system: CDK3
# Settings: concentration: 1 μM, replicates: in singlicate; n = 1
row,SMILES,%Inh
1,Cc1nccc(-c2c(-c3ccc(F)cc3)ncn2CCCN2CCOCC2)n1.Cl [SB-282975],26%
2,O=C1NC(=O)C(c2ccc(Cl)cc2)=C1Nc1cccc(Cl)c1 [SB-317651],8%
3,Cc1ccc(NC(=O)Nc2ccccc2)cc1-c1ccc(C(=O)Nc2ccncc2)cc1 [GSK1398471],0%
4,O=C(Nc1n[nH]c2nc(-c3cccs3)c(Br)cc12)C1CCCC1 [SB-743341],67%
5,COC(=O)C(NC(=O)NC1CCN(c2ccnc(Nc3ccc(F)cc3)n2)C1)c1ccccc1 (centres unmarked) [GSK1379712],19%
6,CC(=O)c1cccc(NC(=O)NC2CCN(c3ccnc(Nc4ccc(F)cc4)n3)C2)c1 (centres unmarked) [GSK1379710],6%
7,CCc1ccc(-c2ccc3c(c2)-c2n[nH]cc2S(=O)(=O)N3C)cc1,0%
8,O=C(Nc1n[nH]c2nc(-c3cccs3)c(Br)cc12)C1CC1 [SB-735297],26%
9,COC(=O)C(Cc1ccccc1)NC(=O)NC1CCN(c2ccnc(Nc3ccc(F)cc3)n2)C1 (centres unmarked) [GSK1379714],6%
10,CC(C)c1ccc(O)cc1Nc1ccnc2ccc(C(F)(F)F)cc12 [GW482059],0%
11,Cc1ccc(NC(=O)c2ccc(Cl)cc2)cc1-c1ccc(C(=O)Nc2ccncc2)cc1 [GSK1398467],6%
12,CC(C)c1cc(-c2ccc3c(N)n[nH]c3c2)nc(N)n1 [GSK2250882],5%
13,Cn1cnc2c(N)ncnc21 [SKF-97623],0%
14,COc1ccc(Nc2nccc(N3CCC(NC(=O)C(C)c4ccc(Cl)cc4)C3)n2)cc1 (centres unmarked) [GSK1379735],24%
15,COc1ccc(Nc2nccc(-c3ccc(NC(=O)c4cc5cc(F)ccc5[nH]4)cc3)n2)cc1 [GSK1229496],0%
16,CNc1nc(-c2ccc3c(N)n[nH]c3c2)cc(N2C[C@@H](C(=O)NC3CCCCC3)OC[C@H]2C)n1 [GSK2375584],0%
17,Cc1ccccc1-c1cc(-c2c[nH]nc2-c2ccccn2)ccn1 [GW680061],17%
18,CCn1c(-c2ccccc2)nc2cnccc21 [SB-733416],19%
19,c1ccc(-c2ccnc3[nH]ccc23)cc1 [SB-693578],2%

row,SMILES,%Inh
1,CC(=O)c1c(C)c2cnc(Nc3ccn(C)n3)nc2n(C2CCCC2)c1=O,0%
2,O=C(Nc1n[nH]c2cc(-c3ccsc3)ccc12)C1CC1 [SB-732932],38%
3,CSc1ccc(-c2nc3n(c2-c2ccncc2)CCC3)cc1 [SKF-105561],0%
4,O=C(Nc1n[nH]c2nc(-c3ccco3)c(Br)cc12)C1CCN(Cc2ccccc2)C1.O=C(O)[C@H](O)[C@@H](O)C(=O)O (centres unmarked) [SB-742034],0%
5,CNc1nc(-c2ccc3c(N)n[nH]c3c2)cc(N2C[C@@H](C(=O)Nc3ccccc3)CC[C@H]2C)n1 [GSK2298859],0%
6,Cn1cncc1C(=O)NC1CCN(c2ccnc(Nc3ccc(F)cc3)n2)C1 (centres unmarked) [GSK1379717],0%
7,O=c1cc(N2CCOCC2)nc2n(Cc3ccccc3F)ccn12 [GSK2297428],0%
8,CCCCc1nn2ncccc2c1-c1ccnc(NC2CC2)n1 [GW684374],0%
9,O=C1NC(=O)C(c2ccc(Cl)cc2)=C1Nc1ccc(O)cc1 [SB-340867],4%
10,COc1ccc(Nc2nccc(NCCNC(=O)Nc3cc(C)ccc3C)n2)cc1 [GSK1379899],6%
11,CC[C@@H]1CO[C@H](C(=O)Nc2ccccc2)CN1c1cc(-c2ccc3c(N)n[nH]c3c2)nc(NC)n1 [GSK2376236],9%
12,COc1cccc(CNC(=O)NC2CCN(c3ccnc(Nc4ccc(F)cc4)n3)C2)c1 (centres unmarked) [GSK1379723],6%
13,Cc1ccc(NC(=O)Nc2ccc(Cl)c(C(F)(F)F)c2)cc1-c1ccc(C(=O)Nc2ccncc2)cc1 [GSK1398470],0%
14,Nc1ncnc2occ(-c3ccc4c(c3)CCN4C(=O)Cc3cc(F)ccc3F)c12 [GSK2645446],0%
15,Fc1ccc(-c2nc3n(c2-c2ccncc2)CCS3)cc1 [GI98581],24%
16,Cc1ccc(NC(=O)Nc2ccccc2F)cc1-c1ccc(C(=O)Nc2ccncc2)cc1 [GSK1398477],24%
17,Cc1c(Cn2c(C)c(C)n3c(=O)cc(N4CCOCC4)nc23)cccc1C(F)(F)F [GSK2328680],7%
18,COc1ccc(Nc2nccc(N3CCC(NC(=O)c4cc5ccccc5s4)C3)n2)cc1 (centres unmarked) [GSK1379738],12%
